Assays:
Experiment in all cases: PBM binding z-score (relative to random genomic background probes); higher = stronger binding; sequences stand for … in GC…GCGATTGACAGCGTAGAATGAAGG
[1] = tested on: RARb homodimer (NR concentration 270 nM)
Method in brief: (§1)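 Custom Agilent 4×180K protein-binding microarrays carried double-stranded probes, each with a 34-nt variable region. These regions held direct-repeat seeds, single-nucleotide variants, half-site ablations and random human genomic background sequences. Ligand-free nuclear receptor dimers were incubated on the arrays for 1 h, antibodies against each partner (one per run) detected binding, and scanned fluorescence was regression-normalized. Binding z-scores take the random background probes as reference.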

[2] = tested on: RARg:RXRa (NR concentration 270 nM, RXRa partner concentration 90 nM)
Method in brief: as §1

[3] = tested on: RARg homodimer (NR concentration 270 nM)
Method in brief: as §1

[4] = tested on: RXRa DBDmut IVT, anti-RXR (DBD mutation: RXRa K156A/R161A, NR concentration 90 nM)
Method in brief: as §1

[5] = tested on: RXRa homodimer (NR concentration 180 nM)
Method in brief: as §1

[6] = tested on: THRa:RXRa (NR concentration 90 nM, RXRa partner concentration 90 nM)
Method in brief: as §1

[7] = tested on: THRa homodimer (NR concentration 90 nM)
Method in brief: as §1

[8] = tested on: VDR:RXRa (NR concentration 270 nM, RXRa partner concentration 90 nM)
Method in brief: as §1

[9] = tested on: VDR homodimer (NR concentration 270 nM)
Method in brief: as §1

Sequence	PBM binding z-score [1]	PBM binding z-score [2]	PBM binding z-score [3]	PBM binding z-score [4]	PBM binding z-score [5]	PBM binding z-score [6]	PBM binding z-score [7]	PBM binding z-score [8]	PBM binding z-score [9]
ACAGACAGGTTAGTGAAGGTAACTCAGCTGGACG	0.435	0.363	0.773	-0.188	0.511	2.2	-0.138	-0.0325	-0.0977
ACTATTAGTCGACTTAGGGCAACCGATACGACGC	0.58	0.342	0.707	0.415	0.416	1.09	0.02	-0.299	-0.338
CCAGACAGGTGAGAAGGTAAATCAGCCTCGATTA	0.187	0.461	0.353	-0.268	0.202	0.113	-0.24	-0.13	-0.437
CCTACTGCGCCAAGGTCATTGATCAGTCAAAGCA	3.46	3.72	2.98	2.48	3.42	3.54	3.12	3.65	4.13
GCTAGTTGGTCAGTAAAAGGTCCCACACCGGTCG	1.08	0.163	0.286	-0.751	-0.112	-0.281	-0.0359	-0.352	-0.387
CCTAGTTGGTCAGGAGGTCACACGCCGGATATGA	4.02	4.96	4.34	0.884	4.77	3.41	2.31	3.93	2.95
ATAGAAAGGTCGAGGTGAGTATAGAGAAAGGGAA	2.6	4.22	4.22	0.887	4.17	2.93	0.985	2.79	0.537
AGCACGAGGGCAATGAGTTGATAGCACGGGTGGC	0.927	1.16	1.72	2.14	0.851	0.817	-0.487	5.06	3.16
GCTAGTTGGTCAGTAAAAAGTCACACACCGGTCG	1.33	0.522	0.701	0.212	0.223	0.00328	-0.343	0.0507	0.168
TCTGCTAGGTCAGTAGGTCAGCTAACGAGCTGCC	3.94	4.77	4.67	0.677	2.36	1.93	0.157	0.994	-0.0493
TCATATAGGTAGACAGGTGAAAGTCCGTAAGTTA	0.985	0.378	0.361	1.68	0.907	0.763	0.486	0.905	0.286
CAAACTAGGTCACAGAGGTCAAATTCCGTGCGTA	5.28	7.51	7.97	3.34	8.2	4.68	3.09	8.11	6.96
AGTCAAAGTTCAGGACGAAGTAACGTAAAGCACG	2.72	3.82	4.58	2.8	2.71	1.95	0.0307	2	1.27
TCTTATAGATCAAAGGTTAAGAAAGCCGAAGCCT	1.4	2.16	1.15	1.21	3.93	1.51	-0.709	2.27	0.214
TCTATTAGTTGACTAGGGCAACCGAAACAGCGGA	0.778	0.736	0.586	1.31	0.703	0.514	0.147	0.704	0.286
TCTTGTAGGTCAAGCAGGTTAAGAAAGCCTGAGT	3.48	4.8	5.5	1.7	4.02	3.08	0.641	5.16	1.49

— the supplement of paper PMC6555819
